# Measured values taken from PubChem BioAssay (EPA / NIEHS).
# Inconclusive results are not listed. The source made the active and inactive calls. The calls were made as follows: active = hit-call score of the fitted dose curve at least 0.9, where 1 is the maximum; inconclusive = response in the unintended direction; inactive = score below 0.9.
# Tests used:
# [1] = molecular target: human Acetylcholinesterase (AChE), ACHE (gene 43) (UniProt P22303); experiment: NVS_ENZ_hAChE: NovaScreen (NVS) Enzymatic Assay for human Acetylcholinesterase (AChE) (AID 2283129)
# human Acetylcholinesterase (AChE), ACHE (gene 43), sequence (P22303 whole entry, looked up): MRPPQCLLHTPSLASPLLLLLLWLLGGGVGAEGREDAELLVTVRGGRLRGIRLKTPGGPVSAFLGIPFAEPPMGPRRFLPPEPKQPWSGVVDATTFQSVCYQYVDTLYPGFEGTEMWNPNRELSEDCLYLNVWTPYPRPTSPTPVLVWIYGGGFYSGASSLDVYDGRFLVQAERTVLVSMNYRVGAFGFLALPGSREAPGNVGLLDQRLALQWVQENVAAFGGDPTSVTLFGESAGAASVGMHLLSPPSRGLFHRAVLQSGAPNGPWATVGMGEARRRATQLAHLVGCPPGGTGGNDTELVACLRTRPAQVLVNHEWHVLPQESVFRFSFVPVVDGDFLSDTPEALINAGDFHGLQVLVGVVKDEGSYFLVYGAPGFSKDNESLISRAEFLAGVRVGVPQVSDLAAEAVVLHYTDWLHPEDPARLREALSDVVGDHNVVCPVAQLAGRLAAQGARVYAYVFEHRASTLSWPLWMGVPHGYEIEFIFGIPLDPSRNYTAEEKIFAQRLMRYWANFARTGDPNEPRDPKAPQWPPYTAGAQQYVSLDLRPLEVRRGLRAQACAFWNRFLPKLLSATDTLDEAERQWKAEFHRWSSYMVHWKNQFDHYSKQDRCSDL
# Procedure, shortened: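 Cell-free colorimetric enzyme-activity assay; compounds read 0.33 hour after dosing, loss of signal vs DMSO baseline. Primary screen in duplicate at 25 uM single concentration, with active compounds retested in concentration series.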
# [2] = molecular target: human Fibroblast Growth Factor Receptor 1 (FGFR1), FGFR1 (gene 2260) (UniProt P11362); experiment: NVS_ENZ_hFGFR1: NovaScreen (NVS) Enzymatic Assay for human Fibroblast Growth Factor Receptor 1 (FGFR1) (AID 2283159)
# Procedure, shortened: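 Cell-free recombinant kinase with fluorescent substrate, product separated by electrophoretic mobility shift; read 1 hour after dosing, loss of signal relative to DMSO. Initial screen in duplicate at 25 uM, actives followed in concentration series.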
# [3] = molecular target: rat Acetylcholinesterase (AChE), Ache (gene 83817) (UniProt P37136); experiment: NVS_ENZ_rAChE: NovaScreen (NVS) Enzymatic Assay for rat Acetylcholinesterase (AChE) (AID 2283233)
# rat Acetylcholinesterase (AChE), Ache (gene 83817), sequence (P37136 whole entry, looked up): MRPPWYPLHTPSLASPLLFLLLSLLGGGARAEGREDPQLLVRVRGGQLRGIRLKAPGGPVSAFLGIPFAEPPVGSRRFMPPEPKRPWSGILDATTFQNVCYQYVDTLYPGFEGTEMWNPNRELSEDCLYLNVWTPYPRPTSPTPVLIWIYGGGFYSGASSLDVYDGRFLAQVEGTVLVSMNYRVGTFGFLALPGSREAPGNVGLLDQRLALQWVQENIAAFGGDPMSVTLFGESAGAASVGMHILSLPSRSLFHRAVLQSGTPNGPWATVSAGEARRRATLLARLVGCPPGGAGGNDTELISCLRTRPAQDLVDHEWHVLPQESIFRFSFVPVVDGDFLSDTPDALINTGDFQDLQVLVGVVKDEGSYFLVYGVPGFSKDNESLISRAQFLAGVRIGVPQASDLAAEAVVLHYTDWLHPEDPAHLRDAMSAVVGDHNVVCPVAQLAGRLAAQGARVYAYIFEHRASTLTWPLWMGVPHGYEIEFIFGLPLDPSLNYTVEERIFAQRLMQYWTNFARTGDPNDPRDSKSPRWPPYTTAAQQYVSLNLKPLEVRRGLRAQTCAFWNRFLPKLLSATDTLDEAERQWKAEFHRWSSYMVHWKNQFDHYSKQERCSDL
# Procedure, shortened: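 Rat brain membrane acetylcholinesterase activity measured colorimetrically 0.33 h after compound addition, loss of signal relative to DMSO. Primary screen in duplicate at 25 uM; actives re-run as concentration-response with 50 uM top concentration.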
# [4] = molecular target: rat Monoamine Oxidase, MAO-B, Central (MAOBC), Maob (gene 25750) (UniProt P19643); experiment: NVS_ENZ_rMAOBC: NovaScreen (NVS) Enzymatic Assay for rat Monoamine Oxidase, MAO-B, Central (MAOBC) (AID 2283238)
# Procedure, shortened: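 MAO-B activity in rat brain tissue preparation, cell-free, measured radiometrically by scintillation counting 1.17 h after dosing. Screened in duplicate at 25 uM; actives then in concentration-response up to 50 uM. Loss of signal versus DMSO scored.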
# [5] = molecular target: rat Monoamine Oxidase, MAO-B, Peripheral (MAOBP), Maob (gene 25750) (UniProt P19643); experiment: NVS_ENZ_rMAOBP: NovaScreen (NVS) Enzymatic Assay for rat Monoamine Oxidase, MAO-B, Peripheral (MAOBP) (AID 2283242)
# [6] = test system: rat Monoamine Oxidase, MAO-A, Central (MAOAC), gene 29253; experiment: NVS_ENZ_rMAOAC: NovaScreen (NVS) Enzymatic Assay for rat Monoamine Oxidase, MAO-A, Central (MAOAC) (AID 2283243);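 also: potency refers to inhibition seen as signal drop below DMSO baseline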
# Procedure, shortened: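 Rat brain tissue extract served as the cell-free enzyme source; activity was measured by radiometric scintillation counting 1.5 hours after compound addition. Loss of signal relative to DMSO baseline indicated inhibition; primary screen at 25 uM in duplicate.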
# [7] = molecular target: human Caspase 10 (CASP10), CASP10 (gene 843) (UniProt Q92851); experiment: NVS_ENZ_hCASP10: NovaScreen (NVS) Enzymatic Assay for human Caspase 10 (CASP10) (AID 2283133)
# Procedure, shortened: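 Recombinant human caspase-10 from E. coli, cell-free fluorogenic substrate assay read 1 h after dosing. Primary duplicate screen at 25 uM; hits (e.g. ≥30% inhibition) run singly in concentration-response up to 50 uM, normalised to DMSO.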
# [8] = molecular target: human Raf-1 Proto-Oncogene, serine/threonine Kinase (RAF1), RAF1 (gene 5894) (UniProt P04049); experiment: NVS_ENZ_hRAF1: NovaScreen (NVS) Enzymatic Assay for human Raf-1 Proto-Oncogene, serine/threonine Kinase (RAF1) (AID 2283216)
# Procedure, shortened: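 Cell-free recombinant kinase with specific fluorescent substrate, product separated by electrophoretic mobility shift; read 1 h after dosing. Primary screen at 25 uM in duplicate; hits then run in concentration-response up to 50 uM, fitted as loss of signal versus DMSO.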
# [9] = test system: rat Monoamine Oxidase, MAO-A, Peripheral (MAOAP), gene 29253; experiment: NVS_ENZ_rMAOAP: NovaScreen (NVS) Enzymatic Assay for rat Monoamine Oxidase, MAO-A, Peripheral (MAOAP) (AID 2283237)
# Procedure, shortened: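 Rat liver mitochondrial membranes served as the MAO-A source, with enzyme activity measured by radiometric scintillation counting 1.17 hours after dosing. Loss of signal was fitted against DMSO; primary screen used 25 uM in duplicate, follow-up used concentration series.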
# [10] = molecular target: human Neonicotinoid receptor (NNR), CHRNA2 (gene 1135) (UniProt Q15822); experiment: NVS_LGIC_hNNR_NBungSens: NovaScreen (NVS) Ligand-Gated Ion Channel Assay for human Neonicotinoid receptor (NNR) (AID 2283313)
# Procedure, shortened: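 Radioligand displacement on human neuroblastoma membranes, 2 h, filter-based scintillation counting. Primary screen in duplicate at 25 uM; chemicals passing threshold (e.g. 30% inhibition) run singleton concentration-response to 50 uM; loss of binding fitted versus DMSO.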
# [11] = molecular target: Bile acid receptor (Homo sapiens) (UniProt Q96RI1); experiment: NVS_NR_hFXR_Agonist: NovaScreen (NVS) Nuclear Receptor Binding Assay for human Farnesoid X Receptor Agonism (FXR) (AID 2283347)
# Bile acid receptor (Homo sapiens), sequence (Q96RI1 whole entry, looked up): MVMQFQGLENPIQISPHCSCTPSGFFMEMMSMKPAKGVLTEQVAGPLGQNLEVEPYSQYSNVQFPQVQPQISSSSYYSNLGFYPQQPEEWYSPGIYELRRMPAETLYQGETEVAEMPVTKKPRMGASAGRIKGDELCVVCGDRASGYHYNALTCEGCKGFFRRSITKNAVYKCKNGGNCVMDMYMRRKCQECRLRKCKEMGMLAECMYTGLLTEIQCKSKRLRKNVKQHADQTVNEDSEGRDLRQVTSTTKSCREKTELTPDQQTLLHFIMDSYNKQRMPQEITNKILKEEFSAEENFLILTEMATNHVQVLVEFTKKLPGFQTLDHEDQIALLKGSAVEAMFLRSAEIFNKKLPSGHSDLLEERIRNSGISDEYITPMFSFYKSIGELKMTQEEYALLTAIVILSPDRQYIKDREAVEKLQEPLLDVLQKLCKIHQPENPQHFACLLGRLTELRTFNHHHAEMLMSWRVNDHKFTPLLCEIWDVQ
# Procedure, shortened: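 Cell-free TR-FRET binding assay with extracted human FXR protein, agonist format, read 1 h after dosing. Primary screen at 25 uM single concentration in duplicate, actives retested in concentration series; gain of signal versus DMSO.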
# [12] = molecular target: human Phosphatase and Tensin Homolog (PTEN), PTEN (gene 5728) (UniProt P60484); experiment: NVS_ENZ_hPTEN: NovaScreen (NVS) Enzymatic Assay for human Phosphatase and Tensin Homolog (PTEN) (AID 2283203)
# Procedure, shortened: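 Cell-free recombinant human PTEN with fluorescent substrate; product separated by electrophoretic mobility shift and read by fluorescence 1 h after dosing. Primary screen in duplicate at 25 uM, actives followed in concentration series versus DMSO.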
# [13] = molecular target: human AMP-activated Protein Kinase, alpha 1 (AMPKa1), PRKAA1 (gene 5562) (UniProt Q13131); experiment: NVS_ENZ_hAMPKa1: NovaScreen (NVS) Enzymatic Assay for human AMP-activated Protein Kinase, alpha 1 (AMPKa1) (AID 2283130)
# human AMP-activated Protein Kinase, alpha 1 (AMPKa1), PRKAA1 (gene 5562), sequence (Q13131 whole entry, looked up): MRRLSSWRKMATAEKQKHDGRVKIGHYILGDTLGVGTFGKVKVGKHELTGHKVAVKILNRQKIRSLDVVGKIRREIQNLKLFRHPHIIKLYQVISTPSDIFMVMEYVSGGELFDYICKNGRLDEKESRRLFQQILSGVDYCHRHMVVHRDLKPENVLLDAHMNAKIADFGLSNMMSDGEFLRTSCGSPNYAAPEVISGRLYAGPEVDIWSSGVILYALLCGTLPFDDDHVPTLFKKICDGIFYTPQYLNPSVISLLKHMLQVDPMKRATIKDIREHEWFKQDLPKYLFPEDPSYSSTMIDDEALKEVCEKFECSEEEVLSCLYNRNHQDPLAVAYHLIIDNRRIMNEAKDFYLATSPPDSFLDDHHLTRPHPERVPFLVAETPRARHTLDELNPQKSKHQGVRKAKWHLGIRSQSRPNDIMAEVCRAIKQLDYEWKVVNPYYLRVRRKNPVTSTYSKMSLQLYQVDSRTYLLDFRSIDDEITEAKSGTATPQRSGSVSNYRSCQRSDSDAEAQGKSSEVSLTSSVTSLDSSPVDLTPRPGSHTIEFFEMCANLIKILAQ
# Procedure, shortened: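 Recombinant human AMPKα1 activity was measured cell-free by fluorescent substrate conversion with electrophoretic mobility-shift separation, 1 h after dosing. Duplicate single-point screening was at 25 uM; actives (≥30% inhibition) were retested in concentration-response up to 50 uM.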
# [14] = molecular target: human Aurora Kinase A - serine/threonine-protein Kinase 6 (AurA), AURKA (gene 6790) (UniProt O14965); experiment: NVS_ENZ_hAurA: NovaScreen (NVS) Enzymatic Assay for human Aurora Kinase A - serine/threonine-protein Kinase 6 (AurA) (AID 2283142)
# human Aurora Kinase A - serine/threonine-protein Kinase 6 (AurA), AURKA (gene 6790), sequence (O14965 whole entry, looked up): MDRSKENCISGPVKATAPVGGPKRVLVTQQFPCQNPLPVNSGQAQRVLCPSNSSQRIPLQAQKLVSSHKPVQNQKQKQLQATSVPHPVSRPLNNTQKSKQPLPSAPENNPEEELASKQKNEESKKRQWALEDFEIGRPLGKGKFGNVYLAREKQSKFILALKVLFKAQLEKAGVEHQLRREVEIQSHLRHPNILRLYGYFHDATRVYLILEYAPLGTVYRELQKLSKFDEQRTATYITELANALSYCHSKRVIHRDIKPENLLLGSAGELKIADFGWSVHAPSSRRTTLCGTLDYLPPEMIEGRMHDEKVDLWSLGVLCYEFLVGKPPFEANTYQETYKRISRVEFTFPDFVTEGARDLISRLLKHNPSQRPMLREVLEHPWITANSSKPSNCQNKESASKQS
# Procedure, shortened: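 Cell-free enzymatic assay with human Aurora A, 1 hour after dosing. Fluorescent substrate turnover detected after electrophoretic mobility shift separation of substrate and product. Screened at 25 uM, actives retested in concentration-response up to 50 uM.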
# [15] = molecular target: human Protein Tyrosine Phosphatase Receptor Type C (PTPRC), PTPRC (gene 5788) (UniProt P08575); experiment: NVS_ENZ_hPTPRC: NovaScreen (NVS) Enzymatic Assay for human Protein Tyrosine Phosphatase Receptor Type C (PTPRC) (AID 2283212)
# human Protein Tyrosine Phosphatase Receptor Type C (PTPRC), PTPRC (gene 5788), sequence (P08575 whole entry, looked up): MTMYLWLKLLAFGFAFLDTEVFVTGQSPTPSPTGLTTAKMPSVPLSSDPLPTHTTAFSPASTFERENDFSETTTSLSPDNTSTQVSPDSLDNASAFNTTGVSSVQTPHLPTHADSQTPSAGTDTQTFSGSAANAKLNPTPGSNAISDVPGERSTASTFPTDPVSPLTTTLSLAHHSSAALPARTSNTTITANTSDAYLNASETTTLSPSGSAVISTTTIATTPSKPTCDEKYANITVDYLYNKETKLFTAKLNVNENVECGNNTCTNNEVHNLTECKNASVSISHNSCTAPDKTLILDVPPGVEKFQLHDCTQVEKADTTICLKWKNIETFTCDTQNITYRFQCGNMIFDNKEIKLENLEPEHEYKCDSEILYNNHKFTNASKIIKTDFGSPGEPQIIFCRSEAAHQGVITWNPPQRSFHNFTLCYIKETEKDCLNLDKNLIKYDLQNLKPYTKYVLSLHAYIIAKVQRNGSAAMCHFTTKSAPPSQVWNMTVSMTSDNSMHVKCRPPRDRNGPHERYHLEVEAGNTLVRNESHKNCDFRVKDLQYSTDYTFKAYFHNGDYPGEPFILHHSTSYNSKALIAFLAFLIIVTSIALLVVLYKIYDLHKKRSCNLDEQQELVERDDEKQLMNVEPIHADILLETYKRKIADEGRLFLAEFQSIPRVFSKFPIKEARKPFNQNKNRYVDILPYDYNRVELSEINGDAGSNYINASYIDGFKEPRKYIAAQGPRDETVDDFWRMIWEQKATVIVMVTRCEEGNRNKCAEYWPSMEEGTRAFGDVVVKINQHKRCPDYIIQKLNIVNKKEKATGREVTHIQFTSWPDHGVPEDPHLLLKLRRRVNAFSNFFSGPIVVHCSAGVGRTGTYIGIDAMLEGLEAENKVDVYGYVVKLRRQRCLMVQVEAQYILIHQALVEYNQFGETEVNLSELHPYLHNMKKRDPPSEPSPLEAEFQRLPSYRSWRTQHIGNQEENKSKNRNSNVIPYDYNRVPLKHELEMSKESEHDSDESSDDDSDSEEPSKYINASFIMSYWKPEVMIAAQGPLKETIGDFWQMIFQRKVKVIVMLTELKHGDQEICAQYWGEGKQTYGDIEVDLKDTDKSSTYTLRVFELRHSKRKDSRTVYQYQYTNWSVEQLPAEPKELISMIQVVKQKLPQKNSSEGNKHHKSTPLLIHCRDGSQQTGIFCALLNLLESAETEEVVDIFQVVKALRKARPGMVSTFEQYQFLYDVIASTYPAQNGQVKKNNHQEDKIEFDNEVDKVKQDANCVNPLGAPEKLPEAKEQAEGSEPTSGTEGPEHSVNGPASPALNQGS
# Procedure, shortened: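 Yeast-extracted human PTPRC used in a cell-free colorimetric enzyme activity read-out, 1 h after dosing. Primary screen in duplicate at 25 uM; actives rerun in concentration-response up to 50 uM, DMSO as baseline.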
# [16] = molecular target: Voltage-dependent N-type calcium channel subunit alpha-1B (Rattus norvegicus) (UniProt Q02294); experiment: NVS_IC_rCaChN: NovaScreen (NVS) Ion Channel Assay for rat Calcium Channel, Type N (CaChN) (AID 2283317)
# [17] = molecular target: human Caspase 2 (CASP2), CASP2 (gene 835) (UniProt P42575); experiment: NVS_ENZ_hCASP2: NovaScreen (NVS) Enzymatic Assay for human Caspase 2 (CASP2) (AID 2283135)
# human Caspase 2 (CASP2), CASP2 (gene 835), sequence (P42575 whole entry, looked up): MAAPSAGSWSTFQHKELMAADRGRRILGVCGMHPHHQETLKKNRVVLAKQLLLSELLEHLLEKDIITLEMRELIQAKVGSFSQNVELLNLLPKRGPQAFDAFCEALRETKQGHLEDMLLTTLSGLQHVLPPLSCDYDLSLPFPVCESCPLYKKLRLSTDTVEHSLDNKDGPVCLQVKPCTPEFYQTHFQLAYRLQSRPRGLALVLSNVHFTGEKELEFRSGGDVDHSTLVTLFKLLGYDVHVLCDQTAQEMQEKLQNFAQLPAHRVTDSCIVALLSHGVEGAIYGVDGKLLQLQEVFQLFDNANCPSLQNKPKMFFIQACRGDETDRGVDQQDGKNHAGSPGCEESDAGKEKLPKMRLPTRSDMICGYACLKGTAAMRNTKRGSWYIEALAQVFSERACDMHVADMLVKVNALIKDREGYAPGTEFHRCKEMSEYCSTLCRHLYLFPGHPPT
# Procedure, shortened: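 E. coli-expressed enzyme in a cell-free protease assay, fluorescence read 1 h after dosing. Compounds at 25 uM in duplicate, with concentration-response up to 50 uM for hits; loss of signal against DMSO baseline.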
# [18] = molecular target: human p21 Activated Kinase 4 (PAK4), PAK4 (gene 10298) (UniProt O96013); experiment: NVS_ENZ_hPAK4: NovaScreen (NVS) Enzymatic Assay for human p21 Activated Kinase 4 (PAK4) (AID 2283189)
# human p21 Activated Kinase 4 (PAK4), PAK4 (gene 10298), sequence (O96013 whole entry, looked up): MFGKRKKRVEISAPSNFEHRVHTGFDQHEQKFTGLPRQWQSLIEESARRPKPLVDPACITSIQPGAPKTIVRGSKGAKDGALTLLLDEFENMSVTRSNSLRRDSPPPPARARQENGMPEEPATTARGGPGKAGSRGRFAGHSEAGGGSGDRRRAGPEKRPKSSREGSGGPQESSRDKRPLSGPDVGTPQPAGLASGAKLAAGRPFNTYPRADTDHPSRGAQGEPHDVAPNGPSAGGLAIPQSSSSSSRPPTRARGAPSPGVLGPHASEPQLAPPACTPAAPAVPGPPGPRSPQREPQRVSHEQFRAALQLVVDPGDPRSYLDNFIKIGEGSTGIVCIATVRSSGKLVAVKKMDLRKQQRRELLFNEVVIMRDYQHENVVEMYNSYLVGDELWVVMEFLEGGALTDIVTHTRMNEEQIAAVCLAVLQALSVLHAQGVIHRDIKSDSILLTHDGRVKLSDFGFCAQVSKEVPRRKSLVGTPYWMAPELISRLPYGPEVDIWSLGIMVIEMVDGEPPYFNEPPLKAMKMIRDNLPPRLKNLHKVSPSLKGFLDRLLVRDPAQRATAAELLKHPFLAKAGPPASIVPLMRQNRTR
# Procedure, shortened: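 Cell-free recombinant human PAK4 activity assay; fluorescent substrate and product separated by electrophoretic mobility shift, read 1 h after dosing. Initially tested in duplicate at 25 uM, relative to DMSO baseline.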
# [19] = molecular target: human Tyrosine Protein Kinase Receptor Tie-2 (Tie2), TEK (gene 7010) (UniProt Q02763); experiment: NVS_ENZ_hTie2: NovaScreen (NVS) Enzymatic Assay for human Tyrosine Protein Kinase Receptor Tie-2 (Tie2) (AID 2283225)
# Procedure, shortened: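 Recombinant human Tie2 kinase activity was read cell-free by fluorescence with electrophoretic mobility shift, 1 hour after dosing. The screen used 25 uM in duplicate, then concentration-response up to 50 uM. Signal loss was scored against DMSO.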
# [20] = molecular target: human Epidermal Growth Factor Receptor (EGFR), EGFR (gene 1956) (UniProt P00533); experiment: NVS_ENZ_hEGFR: NovaScreen (NVS) Enzymatic Assay for human Epidermal Growth Factor Receptor (EGFR) (AID 2283151)
# Procedure, shortened: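 Cell-free kinase assay, fluorescence plus electrophoretic mobility shift separating substrate and product, read 1 hour after dosing; loss of signal vs DMSO. Duplicate screen at 25 uM, then concentration-response to 50 uM.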
# [21] = molecular target: human NIMA (Never In Mitosis Gene A)-Related Kinase 2 (NEK2), NEK2 (gene 4751) (UniProt P51955); experiment: NVS_ENZ_hNEK2: NovaScreen (NVS) Enzymatic Assay for human NIMA (Never In Mitosis Gene A)-Related Kinase 2 (NEK2) (AID 2283188)
# Procedure, shortened: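 Cell-free NEK2 enzyme activity after 1 h exposure, read by fluorescence with electrophoretic mobility shift separating substrate and product. Primary screen in duplicate at 25 uM; actives then run as concentration series. Loss of signal versus DMSO scored.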
# [22] = molecular target: human Matrix Metalloproteinase-1 (MMP1), MMP1 (gene 4312) (UniProt P03956); experiment: NVS_ENZ_hMMP1: NovaScreen (NVS) Enzymatic Assay for human Matrix Metalloproteinase-1 (MMP1) (AID 2283181)
# Procedure, shortened: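 Human MMP1 enzyme activity measured by fluorescence 1 h after dosing, cell-free, with a specific substrate. Screened in duplicate at 25 uM; hits (e.g. 30% inhibition) run in concentration-response up to 50 uM; loss of signal versus DMSO.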
structure (smiles),measurement,setting,value
N=C(N)c1ccc(OCCCCCOc2ccc(C(=N)N)cc2)cc1,AC50,[1],19.3 µM (active)
same,outcome,[2],inactive
same,AC50,[3],21.9 µM (active)
same,AC50,[4],0.0798 µM (active)
same,AC50,[5],0.905 µM (active)
same,AC50,[6],0.203 µM (active)
CN1C(=O)CC[C@H]1c1cccnc1,outcome,[7],inactive
Clc1cc(Cl)c2c(c1)N=C1CCCCCN1C2,AC50,[1],0.351 µM (active)
same,outcome,[8],inactive
same,AC50,[3],0.463 µM (active)
same,AC50,[9],4.96 µM (active)
same,AC50,[6],8.08 µM (active)
same,AC50,[10],1.98 µM (active)
CC[C@H]1CC[C@H](NCc2cc3c(cc2OC)[C@H]2C[C@H]2C(=O)N3C)[C@H](c2ccccc2)N1,AC50,[1],20.5 µM (active)
same,AC50,[3],15.7 µM (active)
COc1cc(C(C)C)c2c(c1)S(=O)(=O)N(COc1cc(=O)n3cccc(OCCN4CCCCC4)c3n1)C2=O,AC50,[1],5.52 µM (active)
same,AC50,[3],6.25 µM (active)
same,outcome,[11],inactive
CSC(=O)c1cccc2nnsc12,outcome,[1],inactive
same,outcome,[12],inactive
same,AC50,[3],1.32 µM (active)
same,AC50,[4],25 µM (active)
same,AC50,[6],28.2 µM (active)
CC1=C(/C=C/C(C)=C/C=C/C(C)=C/CO)C(C)(C)CCC1,outcome,[13],inactive
same,outcome,[14],inactive
same,outcome,[2],inactive
CS(=O)(=O)c1ccc([C@@H](C[C@H]2CCC(=O)C2)C(=O)Nc2cnccn2)cc1Cl,outcome,[1],inactive
same,AC50,[15],16.6 µM (active)
same,outcome,[16],inactive
COc1cc(-c2nc(NC(=O)c3cc4cc(C)cc(C)c4n3CC(=O)O)sc2CCC2CCCCC2)c(OC)cc1Cl,AC50,[13],8.19 µM (active)
same,AC50,[17],7.75 µM (active)
same,AC50,[15],11.4 µM (active)
O=C(NO)C1(NS(=O)(=O)c2ccc(Oc3ccc(F)cc3)cc2)CCOCC1,outcome,[13],inactive
same,outcome,[17],inactive
same,outcome,[14],inactive
same,outcome,[18],inactive
same,outcome,[15],inactive
same,outcome,[19],inactive
CN1C(=O)N(c2ccccc2Br)Cc2cnc(Nc3ccc4c(c3)OCC(CO)O4)nc21 (stereo not drawn),outcome,[7],inactive
same,AC50,[14],5.65 µM (active)
same,AC50,[20],0.00229 µM (active)
same,AC50,[21],0.00229 µM (active)
same,AC50,[18],8.54 µM (active)
same,AC50,[8],0.00359 µM (active)
O=C1c2c(O)cccc2Cc2cccc(O)c21,AC50,[1],0.484 µM (active)
same,AC50,[17],1.03 µM (active)
same,AC50,[22],15.7 µM (active)
CC(C)CC(C)(O)C#CC(C)(O)CC(C)C (stereo not drawn),outcome,[13],inactive
